# In the library only some 11% were active in any assay of this set; here they are far more common.
# Tau fibril FP: tau fibrillization inhibition (FP); K18 P301L tau heparin fibrillization, Alexa594 FP, 6 h; 0.39% of 280,000 active; Potency, µM (titrated, usually from 57.7 µM), without a hit: top-dose activity, negative = inhibition, usual class: inhibitors; note: potency is the fitted concentration of half-maximal effect; nearly all actives have a fitted effect of over 55% in size
# Target sequence (P10636 561-689 P618L limits assumed): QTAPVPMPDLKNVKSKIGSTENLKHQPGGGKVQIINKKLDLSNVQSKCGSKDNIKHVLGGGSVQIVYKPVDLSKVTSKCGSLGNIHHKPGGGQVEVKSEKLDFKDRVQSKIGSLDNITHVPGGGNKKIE
#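 FP of Alexa 594-tau after heparin (20 uM) induction. Substrate: human K18 P301L, 15 uM unlabeled, 0.24 uM labeled. Buffer 100 mM sodium acetate pH 7. 6 hr, 37 C.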
# Tau ThT inhib: tau fibrillization inhibition (ThT binding) | 2.1% of 270,000 active | recombinant tau K18 P301L, heparin-induced fibrillization, ThT fluorescence | AID 1460 | P10636 | Potency, µM (top dose mostly 57.4 µM), for the others: at the highest dose activity, negative = inhibition, hits mostly inhibitors; note: potency is the fitted concentration of half-maximal effect; nearly all actives have a fitted effect of over 55% in size
#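 Aggregation was driven by heparin (20 uM final) acting on recombinant tau […] bearing P301L in 100 mM sodium acetate pH 7; fibrils were detected with Thioflavin T.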
# G9a block: G9a (human) methyltransferase inhibition | Q96KQ7 | G9a H3K9 monomethylation, AlphaScreen, 2 h | Potency, µM (top dose mostly 102 µM), for inactives: top-dose activity, negative = inhibition, actives largely listed as inhibitors | 8.8% of 350,000 active | AID 504332; note: potency is the fitted concentration of half-maximal effect; nearly all actives have a fitted effect of over 75% in size
# Target sequence (Q96KQ7 913-1193 limits assumed): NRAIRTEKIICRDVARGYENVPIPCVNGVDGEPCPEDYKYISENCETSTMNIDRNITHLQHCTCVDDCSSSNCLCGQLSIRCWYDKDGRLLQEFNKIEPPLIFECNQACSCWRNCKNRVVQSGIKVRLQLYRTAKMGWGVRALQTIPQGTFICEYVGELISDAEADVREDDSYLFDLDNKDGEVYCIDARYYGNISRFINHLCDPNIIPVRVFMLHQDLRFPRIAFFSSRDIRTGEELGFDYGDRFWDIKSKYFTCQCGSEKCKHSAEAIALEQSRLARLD
#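 G9a (20 nM) preincubated 15 min RT with compounds, then 500 nM biotinylated H3K9 peptide and 20 uM SAM added; 2 h RT reaction. Monomethyl-H3K9 product detected by AlphaScreen with anti-H3K9me1 antibody, streptavidin donor and anti-rabbit IgG acceptor beads.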
# Sfp PPTase inh: blocks B. subtilis Sfp PPTase activity; Potency, µM, for the others: largest response in the series, negative = inhibition, actives largely listed as inhibitors; AID 1490; Q9F4F7; 3.5% of 310,000 active; Biochemical Sfp PPTase activity, qHTS;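 note: the enzyme is Sfp with the accession as filed and its product quenches rhodamine fluorescence; potency is the fitted concentration of half-maximal effect; 0% = enzyme reaction without inhibitor and -100% = no enzyme wells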
#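 Fluorescence-quenching assay: 15 nM Sfp-PPTase preincubated 15 min at room temperature with compound, then 5 uM rhodamine-CoA and 12.5 uM BHQ-2-labelled YbbR peptide added. Fluorescence (ex 525/em 598 nm) read at start and after 30 min; difference gives rate.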
# FBPA coupling cs: coupling enzyme interference in Giardia aldolase counter-screen | coupling enzyme system counterscreen, AmpLite Red fluorescence | 0.67% of 290,000 active | AID 2472 | activity change, negative = inhibition, % at 58.2 µM, hits read low; in the data active = activity change below about -30%
#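 Activity here indicates interference with the coupling reaction, not aldolase inhibition. Compounds at 57.5 uM final met coupling enzymes for 10 min at RT; substrate and AmpLite Red detection followed, with a 525/598 nm fluorescence read after 20 min.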
# Tau fluor counter: counter-screen for tau fibril formation inhibitors; 0.93% of 280,000 active; tau K18 P301L Alexa594 fluorescence, heparin fibrillization; Potency, µM (top dose mostly 57.7 µM), for inactives: at the top dose activity change, negative = decrease; note: potency is the fitted concentration of half-maximal effect; nearly all actives have a fitted effect of over 55% in size
#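 Human tau K18 P301L (15 uM unlabeled, 0.24 uM Alexa 594-labeled) in 100 mM sodium acetate pH 7 with 20 uM heparin, 6 hr at 37 C. ThT 30 uM added, 1 hr ambient; Alexa 594 FP and total fluorescence read at 555/632 nm.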
# The depositor's hits bear a star; u = inconclusive; x = no result given; [ ] = another dose, or the depositor's remark. Unless noted, calls come from the whole dose curve; as a rule, active = well fitted curve in the direction sought with a large enough effect; inconclusive = small, poorly fitted or top-dose-only effect, or another doubt; inactive = no such curve, though single readings can be large; an effect the other way counts as inactive or inconclusive. Unless noted, % is set by controls: 0 for no effect and ±100 for the full control effect.
SMILES,Tau fibril FP,Tau ThT inhib,G9a block,Sfp PPTase inh,FBPA coupling cs,Tau fluor counter
Cc1cccc(OCC(=O)N=Nc2c(O)[nH]c3ccc([N+](=O)[O-])cc23)c1,-7.2%,3.98µM*,-7.6%[59 µM],-5.5%,-14.6,u
O=C(c1ccco1)N1N=C(c2ccco2)CC1c1ccc(Cl)cc1Cl (centres undefined),x,x,20.2%[2.33 µM],x,x,x
O=C1C(Cl)=C(NCCCO)C(=O)c2ccccc21,0.1%,u,27.9%[2.33 µM],-0.3%,-38.0*,-16.7%
CNC(=O)[C@H]1O[C@@H](n2cnc3c(NCc4cccc(I)c4)nc(Cl)nc32)[C@H](O)[C@@H]1O,-4.2%,-6.4%,-5.3%[59 µM],-13.6%,x,-28.0%
CC1CCCN(CCCOc2ccc(Cl)cc2Br)C1 (centres undefined),0.1%,9.0%,10µM*,-25.8%,1.6,3.6%
Cc1ccccc1NCC(=O)N=Nc1c(O)[nH]c2ccc([N+](=O)[O-])cc12,6.3%,u,u,6.2%,-4.1,17.8µM*[quencher]
Oc1ccc(C2C(c3ccccc3)=NN=C(c3ccc(Cl)cc3)N2O)c(O)c1 (centres undefined),-20.0%,u,11.2µM*,-21.9%,-1.6,u
COC(=O)N/N=C/c1sc(N2CCCCC2)nc1-c1cccs1,2.8%,u,50.1µM*,22.4µM*,-21.5,u
COc1cccc(N2CCN(c3ccc4nnc(CCC(=O)O)n4n3)CC2)c1,-4.1%,-12.4%,-1.5%[59 µM],x,x,-8.3%
Cc1[nH]c2ccccc2c1SCC(=O)N1CCC(C)CC1,u,0.6%,-33.8%,9.3%,3.8,-9.1%
Cc1ccc(-n2nnc(C(=O)Nc3cc(F)ccc3F)c2C)cc1F,2.5%,-23.2%,-11.9%[59 µM],x,x,u
COC(=O)C(CC(=O)c1ccc(Br)cc1)n1cccn1 (centres undefined),x,x,39.8µM*,u,-1.0,x
Cc1cccc(N(C)C(=O)CCS(=O)(=O)c2ccc3c(c2)oc(=O)n3C)c1,-8.7%,-13.4%,2.82µM*,x,x,-8.8%
CC1CCCN(c2ccc(/C=C(\C#N)c3nn(-c4ccccc4)c(N)c3C#N)cc2[N+](=O)[O-])C1 (centres undefined),-4.4%,14.1µM*,22.4µM*,-1.6%,x,u
COc1ccc(N2CCN(CC(O)COc3ccc(C(C)(C)C)cc3)CC2)cc1 (centres undefined),1.8%,u,u,x,x,-21.1%
COCCCNC(=O)C(=O)Nc1ccc2c(c1)N(S(=O)(=O)c1cccs1)CCC2,x,x,-9.6%,x,x,x
CCOC(=O)CC(=O)CSc1[nH]c(=O)cc(C)c1C#N,1.4%,-7.2%,0.7%[59 µM],50.1µM*,5.7,-0.3%
O=C(NCCO)c1ccc2nc(-c3ccco3)c(-c3ccco3)nc2c1,u,15.8µM*,1.41µM*,10µM*,-47.1*,14.1µM*[quencher]
CCOc1nc(NC(=O)NS(=O)(=O)Oc2cccc(F)c2)nc(-c2ccccc2)n1,-0.8%,-8.3%,-36.8%[59 µM],x,x,-5.6%
O=C(CSc1cccc[n+]1[O-])N1CCCCCC1,-4.5%,3.9%,-31.9%,0.5%,1.4,3.7%
CCOc1cc(C(=S)N2CCC(O)CC2)ccc1OS(=O)(=O)c1ccc(Br)cc1,-9.7%,-17.7%,8.91µM*,u,-0.3,u
CN(C)S(=O)(=O)c1ccc(C(=O)OCC(=O)NCc2ccco2)cc1,5.3%,-8.4%,50.1µM*,-4.1%,0.8,-0.9%
c1ccc(C[C@H]2CN=C(Nc3ccccc3)N2CCCC2CCCC2)cc1,x,x,44.7µM*,-27.1%,4.9,x
Cn1cccc1CC(=O)NNC(=S)Nc1ccc(Cl)cc1Cl,6.1%,-17.7%,44.7µM*,0.5%,-0.2,-14.4%
CN(C)CCCCOc1ccc(F)cc1,-2.4%,-5.1%,8.91µM*,-1.6%,-0.6,-3.9%
SMILES,Tau fibril FP,Tau ThT inhib,G9a block,Sfp PPTase inh,FBPA coupling cs,Tau fluor counter
CCOC(=O)c1c(NC(=O)CN2C(=O)C(=O)N(CC(C)C)C2=O)sc(C)c1CC,x,x,-32.8%,x,x,x
O=C(COC(=O)CCc1nc2ccccc2s1)Nc1cccc(S(=O)(=O)N2CCOCC2)c1,-13.7%,-3.2%,u,-7.2%,1.6,-24.0%
O=C(O)c1ccc(-c2ccccc2)[nH]1,-1.7%,-6.6%,-26.2%,17.8%,4.9,-1.5%
COc1ccc(CCNC(=O)CSc2nnc(-c3ccco3)c(-c3ccco3)n2)cc1OC,x,x,8.91µM*,20µM*,-12.9,x
Cc1cc(O)c(NC(=S)NC(=O)c2ccc(-c3ccc(Cl)cc3)o2)cc1C,u,11.2µM*,11.0%[12.7 µM],u,-2.0,7.94µM*[quencher]
CN(C)CCCN(C(=O)c1cccc(N2C(=O)CCC2=O)c1)c1nc2cc3c(cc2s1)OCO3,2.1%,1.7%,u,5.6%,1.5,0.6%
N#CC1=C(N)n2c(s/c(=C\c3ccco3)c2=O)=C(C#N)C1c1ccco1 (centres undefined),u,20µM*,u,-86.0%,-2.7,-27.2%
CCOC(=O)C1CCCN(C2=NC(=O)/C(=C/c3ccc(N(C)C)cc3)S2)C1 (centres undefined),x,x,39.8µM*,-12.0%,-5.6,x
CC(C)(C)c1cc(/C=N/O)cc(C(C)(C)C)c1O,-2.9%,-2.3%,-7.4%,8.8%,3.0,-11.3%
CNc1oc(C)nc1S(=O)(=O)c1ccc(C)cc1,-16.1%,u,1.9%[0.0925 µM],44.7µM*,0.4,-9.1%
Cn1c(SCc2cccc(Br)c2)nc2c1c(=O)[nH]c(=O)n2C,x,x,12.0%,8.3%,2.4,x
O=C(CSCc1ccco1)Nc1cc(C(F)(F)F)ccc1N1CCOCC1,u,u,u,56.2µM*,-0.7,-22.7%
CCCOc1ccc(-c2nc(=S)[nH][nH]2)cc1,-0.2%,2.9%,x,50.1µM*,10.7,-7.4%
CC(=O)OCCC(C)CCC=C(C)C (centres undefined),-7.4%,-3.4%,x,12.2%,0.3,-10.1%
COc1ccc(N2CC(C(=O)N[C@@H](C)C(=O)N[C@H](CO)c3ccccc3)CC2=O)cc1 (some centres undefined),x,x,5.62µM*,6.0%,1.3,x
Cc1ccc(N2CCN(C(=S)Nc3ccccc3C)CC2)cc1,x,x,1.0%[0.501 µM],15.3%,-2.4,x
COc1ccccc1CNC(=O)c1cn(C)c2ccc(S(=O)(=O)N3CCC(C)CC3)cc2c1=O,-10.6%,1.2%,u,x,x,-15.1%
COC(=O)c1ccc(-c2ccco2)n1Cc1ccccc1Cl,-7.2%,-11.9%,28.2µM*,u,2.2,-23.1%
Oc1c(N=Nc2ccccn2)ccc2ccccc12,u,4.47µM*,18.9%[0.501 µM],-14.9%,-8.2,u

# Screening data as filed in PubChem BioAssay.
